Records with an inconclusive call do not appear. The source made the active and inactive calls. The calls were made as follows: active = hit-call score of the fitted dose curve at least 0.9, where 1 is the maximum; inconclusive = response in the unintended direction; inactive = score below 0.9.

The first experiment is described as follows: TAMU_PeakParms_SingleDonor1434_Asystole: Texas A&M University (TAMU) 1.5-hr Human Induced Pluripotent Stem Cell (iPSC)-derived Cardiomyocytes Calcium (Ca+2) Flux Assay for Cardiotoxicity: Asystole (quiescence of beating) (AID 2284328). The procedure, abridged: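 Average Ca2+-flux peak frequency (beats/s) was recorded in single-donor iPSC-derived cardiomyocytes after 90 min exposure (0.2–100 uM final, 0.5% DMSO). Asystole POD set as EC95 against DMSO, no preprocessing.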
Regarding `CCCCC(CC)COC(=O)c1ccccc1C(=O)OCC(CC)CCCC` (centres undefined), the outcome was inactive.

For the molecule `CCCCNC(=O)OCC#CI`, the outcome was inactive.

In the case of `CNC(=O)ON=CC(C)(C)SC`, the outcome was inactive.

Regarding `Oc1ccccc1-c1ccccc1`, the result was inactive.

The next experiment can be described thus: IUF_NPC1_cytotoxicity_72hr: Cytotoxicity Assessment at 72 hours in the Leibniz Research Institute for Environmental Medicine (IUF) Neural Progenitor Cell Proliferation Assay (NPC1) (AID 2284332).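 Also: rising LDH signal means more cytotoxicity.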 An outline of the steps:
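Membrane-integrity loss is scored from LDH released into the medium, detected as resorufin fluorescence, with activity fitted upward relative to baseline. Test material stays on human fetal-derived progenitor spheres for 72 h.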
For `COC(=O)N(OC)c1ccccc1COc1ccn(-c2ccc(Cl)cc2)n1`, the result was inactive.

Regarding `N#Cc1nn(-c2c(Cl)cc(C(F)(F)F)cc2Cl)c(N)c1S(=O)C(F)(F)F` (centres undefined), the call was inactive.

As to `COP(=S)(OC)Oc1nc(Cl)c(Cl)cc1Cl`, the molecule was classed as inactive.

For orientation: AC50 means the concentration giving half of the maximal activity seen. For `CN(C)C(=S)SSC(=S)N(C)C`, the AC50 is 20.5 µM (active).

On to `CCOC(=O)CC(SP(=S)(OC)OC)C(=O)OCC` (centres undefined), for which the result was inactive.

On to `CCCCC(CC)COC(=O)c1ccccc1C(=O)OCC(CC)CCCC` (centres undefined), for which the outcome was inactive.

Regarding `CO/C=C(/C(=O)OC)c1ccccc1Oc1cc(Oc2ccccc2C#N)ncn1`, the outcome was inactive.

As for `CNC(=O)ON=CC(C)(C)SC`, the call was inactive.

Regarding `COP(N)(=O)SC` (centres undefined), the molecule was called inactive.

As to `CC(C)(C)c1ccc(CSc2cnn(C(C)(C)C)c(=O)c2Cl)cc1`, the result was inactive.

Regarding `CCCCOC(=O)c1ccccc1C(=O)OCCCC`, the molecule was called inactive.

On to `C=CC1(C)OC(=O)N(c2cc(Cl)cc(Cl)c2)C1=O` (centres undefined), for which the result was inactive.

Turning to `CCOc1cc(Oc2ccc(C(F)(F)F)cc2Cl)ccc1[N+](=O)[O-]`, the outcome was inactive.

For the molecule `Cc1ccc(-c2c(Cl)nc(C#N)n2S(=O)(=O)N(C)C)cc1`, the result was inactive.

A short description of a further experiment: CCTE_Mundy_HCI_iCellGluta_NOG_NeuronCount: CCTE's Neurite Outgrowth Assay in iCellGluta cells for Neuron Count, Mundy Lab (AID 2284340).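 Also: cells fixed about 48 h after compound addition.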 The procedure, abridged:
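Neuron count read by automated high-content imaging of Hoechst 33342 and betaIII-tubulin/Alexa Fluor-488 labelling in human iPSC glutamatergic neurons. Activity fitted relative to DMSO.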
For `C=CCC1=C(C)C(OC(=O)C2C(C=C(C)C)C2(C)C)CC1=O` (centres undefined), the result was inactive.

Turning to `COC(=O)N(OC)c1ccccc1COc1ccn(-c2ccc(Cl)cc2)n1`, the AC50 is 12.7 µM (active).

Take `N#Cc1nn(-c2c(Cl)cc(C(F)(F)F)cc2Cl)c(N)c1S(=O)C(F)(F)F` (centres undefined): the result was inactive.

In the case of `CCCCNC(=O)n1c(NC(=O)OC)nc2ccccc21`, the outcome was inactive.

As to `COP(=S)(OC)Oc1nc(Cl)c(Cl)cc1Cl`, the half-maximal activity concentration (AC50) was 23.1 µM (active).

Regarding `CN(C)C(=S)SSC(=S)N(C)C`, the AC50 is 0.0675 µM (active).

Regarding `CCOC(=O)CC(SP(=S)(OC)OC)C(=O)OCC` (centres undefined), the result was inactive.

In the case of `CCCCC(CC)COC(=O)c1ccccc1C(=O)OCC(CC)CCCC` (centres undefined), the AC50 was 18.8 µM (active).

Consider `CO/C=C(/C(=O)OC)c1ccccc1Oc1cc(Oc2ccccc2C#N)ncn1`, for which the concentration at half-maximal activity (AC50) was 66 µM (active).

With `COP(N)(=O)SC` (centres undefined), the result was inactive.

Take `C=CCC1=C(C)[C@@H](OC(=O)[C@@H]2[C@@H](C=C(C)C)C2(C)C)CC1=O`: the call was inactive.

With `CC(C)(C)c1ccc(CSc2cnn(C(C)(C)C)c(=O)c2Cl)cc1`, the half-maximal activity concentration (AC50) is 6.79 µM (active).

Take `CCCCOC(=O)c1ccccc1C(=O)OCCCC`: the result was inactive.

Take `C=CC1(C)OC(=O)N(c2cc(Cl)cc(Cl)c2)C1=O` (centres undefined): the result was inactive.

As to `CCOc1cc(Oc2ccc(C(F)(F)F)cc2Cl)ccc1[N+](=O)[O-]`, the AC50 was 50 µM (active).

As to `Cc1ccc(-c2c(Cl)nc(C#N)n2S(=O)(=O)N(C)C)cc1`, the concentration at half-maximal activity (AC50) is 50 µM (active).

For the origin of these results see PubChem BioAssay (EPA / NIEHS).
